The panel holds about 83,000 compounds, 20% with a hit somewhere; the sample as a whole holds those more often.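 How to read the values: 0–100, growth inhibition (40 = 60% inhibited); 0, no net growth; -100 to 0, cell death (-40 = 40% of starting cells died; -100 = all dead).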 Values without a mark were called inactive. Activity calls are given as the source filed them. Rule for the calls: active = growth percent below 10; inactive = the rest.

Data on 9 compounds can be found in PubChem BioAssay (NCI).

Common to all, as to assay: NCI-60 one-dose screen, 48 h (100 = growth as untreated, 0 = no growth, -100 = all killed)
The test system of one assay is HCT-15 colon. Conditions: 10 µM unless noted.
For a further assay, the system named is HT29 colon. Conditions: 10 µM unless noted.
A further assay relates to SNB-75 CNS. Conditions: 10 µM unless noted.
The test system of the next assay is SNB-19 CNS. To be noted: 10 µM unless noted.
For a further assay, the system named is PC-3 prostate. To be noted: 10 µM unless noted.
In a further assay the test system is SK-MEL-5 melanoma. Conditions: 10 µM unless noted.
The next assay relates to UACC-62 melanoma. Conditions: 10 µM unless noted.
For the next assay, the system named is LOX IMVI melanoma. To be noted: 10 µM unless noted.
The next assay deals with SK-MEL-2 melanoma. Conditions: 10 µM unless noted.
For another assay, the system named is SN12C renal. Conditions: 10 µM unless noted.
The next assay relates to UO-31 renal. Conditions: 10 µM unless noted.
The subject of another assay is TK-10 renal. To be noted: 10 µM unless noted.
The next assay deals with CAKI-1 renal. To be noted: 10 µM unless noted.
In a further assay the test system is A498 renal. To be noted: 10 µM.
A further assay has as its system U251 CNS. Conditions: 10 µM unless noted.
For the next assay, the system named is SK-MEL-28 melanoma. Conditions: 10 µM unless noted.
A further assay concerns EKVX NSCLC. Conditions: 10 µM unless noted.
The subject of another assay is HL-60(TB) leukemia. Conditions: 10 µM unless noted.
In the next assay the test system is CCRF-CEM leukemia. Conditions: 10 µM unless noted.
The subject of another assay is ACHN renal. To be noted: 10 µM unless noted.

In the case of `COC(=O)C1OC(Oc2ccc(N(CCCl)CCCl)cc2)C(OC(C)=O)C(OC(C)=O)C1OC(C)=O` (stereo unspecified), the growth with HCT-15 colon is 83.3%; with HT29 colon it was 80.7%; with SNB-75 CNS, 59.2%; in the assay with SNB-19 CNS, 92.6%; in the assay with PC-3 prostate, 78%; in the assay on SK-MEL-5 melanoma, 92.1%. Moreover, the growth is 79.6% with UACC-62 melanoma; 77.2% in the assay on LOX IMVI melanoma; 109% in the assay on SK-MEL-2 melanoma; 62.4% with SN12C renal; 73.1% with UO-31 renal; 92.5% in the assay on TK-10 renal. Also, the growth in the assay on CAKI-1 renal is 3.7% (active); in the assay with A498 renal it was 104%.

As to `CNC12C3C4C1C1C2C3C41C(=O)N[C@H](C(=O)N(C)[C@H](C[C@@H](OC(C)=O)c1nc(C(=O)N[C@@H](Cc2ccccc2)C[C@H](C)C(=O)OC)cs1)C(C)C)C1CC1` (stereo partly specified), the growth was 11.4% in the assay with HCT-15 colon; -12.6% (active) in the assay with HT29 colon; 26.9% in the assay with SNB-75 CNS; 33.4% in the assay with SNB-19 CNS; 10.1% in the assay on U251 CNS; -54.4% (active) in the assay on SK-MEL-5 melanoma. Moreover, the growth in the assay with UACC-62 melanoma is 13.9%; in the assay on LOX IMVI melanoma it was 0.284% (active); in the assay on SK-MEL-28 melanoma, 62.3%; with SK-MEL-2 melanoma it was 25.4%; in the assay on EKVX NSCLC it was 30.9%; in the assay with SN12C renal it was 31.5%. Besides, the growth in the assay on UO-31 renal is 36.3%; in the assay on TK-10 renal it was 23.4%; in the assay with CAKI-1 renal, 87.9%; with A498 renal, 21.3%; in the assay on HL-60(TB) leukemia, -34.9% (active); in the assay on CCRF-CEM leukemia, -1.11% (active).

For the compound `CCCCCCCCC(CO)NCCc1ccccc1` (stereo unspecified), the growth is 102% in the assay on HCT-15 colon; 73.6% in the assay with HT29 colon; 108% in the assay on SNB-75 CNS; 102% in the assay with SNB-19 CNS; 93.3% in the assay with U251 CNS; 101% in the assay on SK-MEL-5 melanoma. In addition, the growth is 98.5% in the assay on UACC-62 melanoma; 103% in the assay on LOX IMVI melanoma; 108% in the assay on SK-MEL-28 melanoma; 96.3% with SK-MEL-2 melanoma; 119% in the assay with EKVX NSCLC; 99.4% in the assay with SN12C renal. The growth in the assay on UO-31 renal was 88.1%; with TK-10 renal, 98.8%; in the assay with A498 renal it was 95.2%; in the assay on HL-60(TB) leukemia, 70.1%.

For `Nc1ccc(OCCNS(=O)(=O)c2cccc(S(=O)(=O)F)c2)c(Cl)c1`, the growth was 93.4% in the assay on HCT-15 colon; 106% with HT29 colon; 50.5% in the assay on SNB-75 CNS; 96.6% with SNB-19 CNS; 97.6% with PC-3 prostate; 97.1% in the assay on SK-MEL-5 melanoma. Besides, the growth with UACC-62 melanoma was 93.2%; with LOX IMVI melanoma, 94.2%; with SK-MEL-28 melanoma, 88.8%; in the assay with SK-MEL-2 melanoma it was 88.9%; with SN12C renal, 102%; in the assay with UO-31 renal it was -13.3% (active). The growth was 102% in the assay on TK-10 renal; 96.2% in the assay on ACHN renal; 86.8% with CAKI-1 renal; 70.8% with A498 renal; 98.1% in the assay with HL-60(TB) leukemia; 93.5% in the assay on CCRF-CEM leukemia.

In the case of `O=C(c1ccccc1O)c1[nH]c(Cl)c(Cl)c1-n1c(C(=O)c2ccccc2O)cc(Cl)c1Cl`, the growth in the assay with HCT-15 colon is 9.94% (active); in the assay on HT29 colon it was 4.28% (active); in the assay with SNB-75 CNS, -1.42% (active); in the assay with SNB-19 CNS it was 9.34% (active); in the assay on U251 CNS it was -11.8% (active); in the assay with SK-MEL-5 melanoma, -77.9% (active). Also, the growth with UACC-62 melanoma is -22% (active); with LOX IMVI melanoma it was 10.5%; in the assay on SK-MEL-28 melanoma, 14.2%; in the assay with SK-MEL-2 melanoma, -36.9% (active); in the assay on SN12C renal, -14.2% (active); with UO-31 renal it was -3.72% (active). Also, the growth was 6.68% (active) in the assay on TK-10 renal, -11.1% (active) in the assay with CAKI-1 renal, -33.3% (active) in the assay with A498 renal and 3.92% (active) in the assay with CCRF-CEM leukemia.

For the compound `COc1ccc(C(=O)c2sc3nc4c(cc3c2N)N2CCC4CC2)cc1OC`, the growth is 96.4% with HCT-15 colon; 105% in the assay on HT29 colon; 83.9% in the assay on SNB-75 CNS; 108% with SNB-19 CNS; 84.9% in the assay with U251 CNS; 48.2% with SK-MEL-5 melanoma. The growth in the assay with UACC-62 melanoma was 89.9%; in the assay with LOX IMVI melanoma, 85.4%; in the assay on SK-MEL-28 melanoma it was 96.1%; in the assay with SN12C renal, 93.4%; in the assay with UO-31 renal it was 52.8%; in the assay on TK-10 renal it was 91.7%. Besides, the growth in the assay with ACHN renal was 81.8%; in the assay with CAKI-1 renal it was 79.7%; with A498 renal, 116%; with HL-60(TB) leukemia, 94.5%; in the assay on CCRF-CEM leukemia, 74.7%.

Consider `COC(=O)C1CCC(NC(=O)c2csc([C@@H](C[C@H](C(C)C)N(C)C(=O)[C@@H](NC(=O)[C@H]3CCCCN3C)C(C)C)OC(C)=O)n2)CC1` (stereo partly specified), for which the growth in the assay with HCT-15 colon is 11.5%; in the assay on HT29 colon it was -0.603% (active); in the assay with SNB-75 CNS, 61.6%; in the assay on SNB-19 CNS, 38.4%; with U251 CNS, 2.97% (active); with SK-MEL-5 melanoma, -27.7% (active). In addition, the growth in the assay on UACC-62 melanoma is 48.1%; in the assay on LOX IMVI melanoma it was 21.5%; in the assay on SK-MEL-28 melanoma, 60%; in the assay with EKVX NSCLC it was 40.8%; in the assay on SN12C renal it was 28.7%; in the assay with UO-31 renal it was 60.8%. Moreover, the growth was 63.1% in the assay on TK-10 renal; 23.8% in the assay on ACHN renal; -6.6% (active) with A498 renal; -21.8% (active) in the assay with HL-60(TB) leukemia; 13% in the assay with CCRF-CEM leukemia.

In the case of `Cn1cc(C2=C(c3cn(C4CCN(Cc5ccccn5)CC4)c4ccccc34)C(=O)NC2=O)c2ccccc21`, the growth was 85.9% in the assay with HCT-15 colon; 14.3% in the assay on HT29 colon; 57.8% with SNB-75 CNS; 101% in the assay with SNB-19 CNS; 88.4% with U251 CNS; 69.2% in the assay on SK-MEL-5 melanoma. Also, the growth with UACC-62 melanoma was 13.7%; with LOX IMVI melanoma, 48.5%; with SK-MEL-28 melanoma, 18.7%; with EKVX NSCLC it was 83.4%; in the assay on SN12C renal, 81.1%; with UO-31 renal, 48.4%. In addition, the growth in the assay on TK-10 renal was 56.3%; with ACHN renal it was 63.8%; in the assay with CAKI-1 renal it was 50.8%; in the assay on A498 renal, 88.1%; with HL-60(TB) leukemia, 39.8%; in the assay with CCRF-CEM leukemia, 112%.

For `COC(=O)[C@@H](C)C[C@H](Cc1ccccc1)NC(=O)c1csc([C@@H](C[C@H](C(C)C)N(C)C(=O)[C@@H](NC(=O)[C@H]2CCCCN2C)C(C(F)(F)F)C(F)(F)F)OC(C)=O)n1`, the growth with HCT-15 colon was 22.3%; with HT29 colon, 14.4%; in the assay on SNB-75 CNS, 14.9%; in the assay with SNB-19 CNS, 23.2%; in the assay with U251 CNS, 3.74% (active); in the assay with SK-MEL-5 melanoma, -18.5% (active). Moreover, the growth in the assay on UACC-62 melanoma is 26.4%; with LOX IMVI melanoma it was 13.5%; with SK-MEL-28 melanoma, 71.5%; with SK-MEL-2 melanoma it was 34.5%; in the assay with EKVX NSCLC, 40.4%; in the assay on SN12C renal, 28.3%. Besides, the growth is 28.5% with TK-10 renal; 28.2% with ACHN renal; -4.49% (active) with A498 renal; -33.7% (active) with HL-60(TB) leukemia; 4.93% (active) in the assay on CCRF-CEM leukemia.
